Screening data from PubChem BioAssay.
An excerpt weighted towards active compounds, which were near 1.3% of everything screened.
NPR1 activator = GC-A stimulated cGMP production enhancers – HEK293 GC-A cells, cGMP TR-FRET, EC30 ANP, primary screen; Atrial natriuretic peptide receptor 1 (Homo sapiens), P16066; 0% at EC30 ANP, 100% saturating ANP; activation, % at 10 µM; 370,000 compounds, 0.14% hits; in the data active = activation above about 40%
HIF activator = HIF pathway transcriptional activators, primary screen, cell-based, U2OS HRE-luciferase, luminescence; U2OS HRE-luciferase reporter; normalized: DMSO 0%, desferrioxamine 100%; activation, % at 7.5 µM (by protocol); 300,000 compounds, 0.32% hits;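 active = mean activation of at least 10% of the iron chelator positive control signal, with at least half of replicates also reaching 10%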
proKLK7 act = proKLK7 zymogen activators, primary screen, biochemical, fluorescence intensity; purified proKLK7, EDANS-DABCYL substrate fluorescence; 100% is mature enzyme control, 0% vehicle; activation, % at 7 µM; 370,000 compounds, 0.9% hits;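 active = activation above the mean of all tested compounds plus 3 SD, computed per campaign excluding outliers beyond control limits, cut at about 13% in these data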
NPR2 activator = human GC-B receptor activators, primary screen, HEK293 GC-B cells, cGMP TR-FRET, EC30 CNP; Atrial natriuretic peptide receptor 2 (Homo sapiens), P20594; 0% at EC30 CNP, 100% saturating CNP; activation, % at 10 µM; 370,000 compounds, 0.11% hits; AID 1920062, 2024;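 active = activation at 10 µM reaching about 35% in either raw or pattern-adjusted values, limit read from the data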
The depositor's hits bear a star; . = not tested or not shown.

SMILES	NPR1 activator	HIF activator	proKLK7 act	NPR2 activator
c1nc(NCc2ccc3c(c2)OCO3)c2cc(-c3ccoc3)ccc2n1	42.0*	.	0.6	46.4*
O=C(NC(CSCc1ccccc1)C(=O)N/N=C/c1ccc(O)cc1O)c1ccc([N+](=O)[O-])cc1 (stereo not given)	-5.5	42.0*	-2.4	-10.6
CCC[C@H]1[C@@H](N(C)Cc2cccs2)CC[C@@]23CCCN2C(=O)CCC[C@@H]13	-13.1	.	.	-12.4
CCCC[C@H]1C2CC(OC(=O)Nc3ccccc3C)C(C2)[C@H]2CCCCN21 (stereo not given in full)	2.3	.	0.1	11.7
CC(C)c1ccc(/C=c2\sc3nc(-c4ccncc4)nn3c2=O)cc1	41.0*	0.0	-0.2	-18.4
COc1ccc(-c2csc(NNC3=NCCCCC3)n2)cc1	-3.1	205.3*	-0.2	2.1
CN(CCO)C1CN(Cc2cn(Cc3ccccc3F)nn2)S(=O)(=O)C1 (stereo not given)	-1.3	.	-0.1	0.3
COc1cccc(C2c3c(ncn(-c4ccccc4)c3=N)Oc3ccc4ccccc4c32)c1 (stereo not given)	-23.4	.	.	-15.8
C=CCOc1nc(-c2ccccc2Cl)nc2ccccc12	-4.3	63.5*	-0.1	-5.2
C=CC[C@H](CC(=O)NCCO)C(=O)NC[C@@H](OC(=O)[C@@H](CC=C)CC(=O)OC(C)(C)C)c1ccccc1	-8.0	.	-0.1	68.7*
Cc1nc2c(N=Nc3ccccc3F)c(N)nn2c(N)c1C#N	42.7*	0.2	0.0	-2.5
COC(=O)C1=CN(Cc2ccc(OC)c(OC)c2)C=C(C(=O)OC)C1c1ccc(F)cc1	5.9	-1.7	-22.1	12.8
O=C(NCc1ccccc1)Nc1ccccc1C(=O)N1CCCC1	1.0	.	-0.5	-3.1
COc1ccc2nc(C)cc(SCC(=O)N/N=C/c3ccc(O)cc3O)c2c1	-1.8	21.8*	-1.9	3.5
N#Cc1cccc(C(=O)N2CCC(Oc3cccnc3)CC2)c1	2.4	.	0.0	4.2
Cc1ccc(CNc2nc(-c3cccs3)nc3ccccc23)cc1	29.6	-0.1	-1.2	39.2*
Cc1occc1C(=O)N/N=C/c1c(O)ccc2ccccc12	-5.9	91.4*	-47.6	-0.2
CCN1CCN(Cc2c(O)ccc3c2O/C(=C\C=C\c2ccccc2OC)C3=O)CC1	4.7	0.1	3.2	3.7
CC(C)CNC(=O)OCc1cn(Cc2ccc(F)cc2F)nn1	0.7	.	0.0	-2.9
S=C(N/N=C/c1cccc2ccccc12)Nc1cccc(Cl)c1	4.1	219.8*	-0.8	3.4
CC(C)CNc1ncnc2c1sc1nc(N3CCOCC3)c3c(c12)CC(C)(C)OC3	42.0*	-0.1	-0.2	38.7*
CN(C)Cc1cn(-c2cccc(-c3noc4c3C(=O)N(CC(=O)N3CCOCC3)CC4)c2)nn1	3.6	.	-0.2	1.9
O=c1oc2cc(OCc3ccc(F)cc3F)ccc2cc1-c1ccccn1	6.6	1.5	-3.0	-0.7
CCCCNC(=O)CC1S/C(=N/N=C/c2ccc(OC)cc2)NC1=O (stereo not given)	1.4	0.6	1.1	-0.6
N#C/C(=C\c1ccc(O)cc1)C(=O)NCc1ccccc1	2.9	-0.3	0.2	4.1
SMILES	NPR1 activator	HIF activator	proKLK7 act	NPR2 activator
CCOC(=O)C(=Cc1ccc(OCc2ccc([N+](=O)[O-])cc2)c(OC)c1)C(=O)OCC	13.0	11.0*	-0.7	6.6
Cc1cc(-c2nnc3n2N=C(C(C)(C)C)CS3)n[nH]1	1.8	.	-0.2	1.5
Brc1ccc(N=NNc2ccccc2)cc1	44.6*	2.3	0.1	-9.5
CCOC(=O)C1=C(CSc2nc3c(cc2C#N)CN(C)CC3)OC(N)=C(C#N)C1c1ccccc1 (stereo not given)	-0.5	0.2	6.7	-3.8
Cc1ccc(S(=O)(=O)NN2C(=O)c3ccccc3NC2c2ccco2)cc1 (stereo not given)	1.1	-0.6	4.7	-1.3
O=C(N/N=C/c1cc2c3c(c1O)CCCN3CCC2)c1ccccc1O	-0.3	55.2*	-11.4	-3.9
Cn1c(Cc2cccs2)nnc1SCC(=O)Nc1ccc2c(c1)OCO2	4.5	.	0.1	-1.7
C=C1C(=O)[C@]23C[C@H]1CC[C@H]2[C@]1(C)CCC[C@@](C)(C(=O)OC)[C@H]1C[C@@H]3O	18.7	.	-0.9	38.0*
Nc1cc(Cl)nc(N/N=C/c2c(O)ccc3ccccc23)n1	12.3	12.9*	-5.4	18.2
N/C(=N\OC(=O)c1ccc(Cl)c([N+](=O)[O-])c1)c1ccccc1	46.3*	0.4	-0.3	-3.7
CC(C)NC(=O)Cn1c(-c2cncs2)nc2ccccc21	1.4	.	-0.1	-1.9
CCOc1ccc(CCNC(=O)COC(=O)Cn2nc(C)c([N+](=O)[O-])c2C)cc1OCC	1.1	13.2*	-0.6	4.8
CCCCn1c(=O)[nH]c2nc3cc(N)ccc3nc2c1=O	-1.3	.	2.8	-7.1
CCC(C)Nc1nc2c(c(=O)n(C)c(=O)n2C)n1Cc1ccc(Cl)cc1 (stereo not given)	41.9*	-0.5	0.2	47.5*
Cc1cccc(Nc2nc3c(c(=O)n(C)c(=O)n3C)n2Cc2ccccc2)c1	53.4*	-0.2	0.0	47.2*
CC1(C)Cc2c(c(N3CCOCC3)nc3sc4c(NCc5ccccc5)nnnc4c23)CS1	47.2*	-0.3	-5.7	49.6*
Cc1ccc(/C=c2\sc3nc(-c4cccnc4)nn3c2=O)cc1	14.6	1.4	0.3	-6.1
CCOC(=O)c1c(NC(=O)CN2C(=O)NC3(CCC(C)CC3)C2=O)sc(C)c1-c1ccc(C)cc1 (stereo not given)	-1.2	39.0*	0.1	3.4
CC1(C)CC(=O)C(CC2C(=O)CC(C)(C)CC2=O)C(=O)C1	3.5	54.4*	0.5	-4.8
C=CCn1c(COc2ccccc2)nnc1SCC(=O)c1ccc(-c2ccccc2)cc1	-3.9	.	-0.8	-12.9
CCCCNC(=O)C1C(c2ccc(C(F)(F)F)cc2)=Nc2ccccc2N1C(C)=O (stereo not given)	0.4	.	-0.6	2.6
O=C(CSc1nnc(SCc2cccc3ccccc23)s1)Nc1ccc(S(=O)(=O)Nc2nccs2)cc1	-4.8	.	0.3	-1.8
CC(O)CN(CC(C)O)c1ccc2c(c1)Cc1cc([N+](=O)[O-])ccc1-2 (stereo not given)	45.2*	.	0.9	27.4
O=C(N/N=C/c1ccc(O)c(O)c1O)/C(=C/c1ccc([N+](=O)[O-])cc1)NC(=O)c1ccccc1	-2.2	10.4*	0.3	-6.4
Cc1c(C)c2c(OCC(=O)NCc3ccccn3)cc3c(c2oc1=O)CCC(C)(C)O3	29.1	-0.3	-23.6	25.4
SMILES	NPR1 activator	HIF activator	proKLK7 act	NPR2 activator
Cc1c(Cl)cccc1NC(=S)N/N=C/c1ccccc1Cl	.	40.7*	.	.
COC(=O)[C@]12C[C@H](CC(=O)N3CCOCC3)C(=O)N(Cc3cccc4ccccc34)C1=C[C@H](C(C)(C)C)O[C@@H]2C	-9.7	.	0.0	-7.5
CC1SC(=NC(=O)c2ccncc2)NC1=O (stereo not given)	3.5	932.4*	0.1	-2.2
NC(=O)COC(=O)c1cc(Cl)cc(Cl)c1N	3.0	-0.4	-7.9	-1.6
O=C(COC(=O)c1cnc(Cl)c(Cl)c1)c1ccc(F)cc1	52.5*	.	-1.0	-2.0
Oc1ccccc1/C=N/Nc1nc2ccccc2o1	-4.5	26.5*	-8.1	-16.0
